Consider 40 sequences from the supplement of paper PMC6555819.

This test concerns VDR:RXRa (NR concentration 270 nM, RXRa partner concentration 90 nM). The test is described as follows: PBM binding z-score (relative to random genomic background probes); higher = stronger binding; sequences stand for … in GC…GCGATTGACAGCGTAGAATGAAGG
The protocol:
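Protein-binding microarray (Agilent 4x180K custom design, double-stranded 60-nt probes: 5' GC cap, 34-nt variable region, 24-nt constant primer region; full probe sequence given). Purified or IVT nuclear receptor:RXRα heterodimers (3:1 NR:RXRα, mostly 270:90 nM) or homodimers were incubated for 1 h in PBS with 2% milk and no ligand, then detected with Alexa488 antibodies. Fluorescence from o1-orientation probes (~5 replicates averaged) was converted to z-scores against 500 random hg19 background probes. Variable regions are seed direct-repeat (DR0–DR5) sites, all their single-nucleotide variants and half-site ablations.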
As to AATACAGGGTCACTAGGCCAGAGCAGGTACGAAT, the PBM binding z-score was 4.03.
The figure for ACTATTAGTTGACTTAGGGCACCCGATACGACGC is 0.0637.
In turn, ACTAGTTGGTCAGCTAAGGTCACACACAATTCGG registered a PBM binding z-score of 3.99.
Take CAAACTAGGTCACAGAGGTCAGAGTCCGTGCGTA: the PBM binding z-score worked out at 7.34.
The figure for TCTAGGTGGTCAAAGGTCACACACTCGAAATGCG is 5.38; for TCATCTAGGTAAAAGGTGAAAGTCGGTGTGGTAA it is 1.5.
The figure for GCTGCTAGGTCAGGTTGGCCAGCTAACGGGTACG is 0.052.
CCTATTAGTTGACCATAAGGGCAACCAAAGCTCG came in with a PBM binding z-score of 0.939.
The figure for CCTTACGGGTCACTGAGAGGTTATAGCATTTGGA is 4.55.
AGTATGAGGTTATTAAGATCAGGGAATTGCGGTC: the PBM binding z-score is 2.58.
GAGACAGGGTCAAGGCCAGAGTACGCGTATTGAT had a PBM binding z-score of 4.4.
The sequence TTTTGTAGATCAAGCAGGTTAAGAAAGCCTGAGT had a PBM binding z-score of 0.649.
GCTAGTTGGTCAATAAAAGGTCACACACCGGTCG had a PBM binding z-score of 4.16.
Take TCTTGTAGATCACCAGGAGGTTAAGAAAGATCGA: the PBM binding z-score was 0.799.
The figure for TCTAGTTGGTCAAAGGTAACACACTCGAAATGCG is 1.7; for CAAGCTAGGTCAAGGTCAAAGTCGGTTTGTGCCA it is 5.24.
For ACAGACAGGTGATGAAGGTAACTAAGGCTATCAT, the PBM binding z-score is 0.295.
As to CGTACAAGGTCAGCAGGTCAGTGAAAGCGACGTG, the PBM binding z-score was 4.16.
The figure for TCTTGTAGATCGAAGGTTAAGAAAGCCGAAGCCT is 0.313.
The figure for ATCTCTAGGCAACCAAGTTCAGTGAATGCCGAAC is 2.1; for CGAACTAGGTCACAGAGGTCAAAGTCCGTGCGTA it is 8.3.
ACAGACAGGTGATGGAGGTAACTCAGGCTATCAT had a PBM binding z-score of 0.681.
The sequence CCTAGTTGGTCAGGAGGTCACCCACCGGATATGA had a PBM binding z-score of 3.66.
The figure for CGTCCAAGGTCAATGCTAGGTCAGTGATAGCATT is 4.92; for TCGAGTAGGTTACCAATGGGGCATTCATCTTTCT it is 0.117; for CCTACTGGGCCACGAACGGTCATTGATTCAGTGA it is -0.227.
Sequence ATATGTACGTTATCGGGTCATTCAGTTTGCGCAT registered a PBM binding z-score of 5.03.
The figure for TCTTGTAGATCCACAGGAGGTTAAGAAAGATCGA is 0.74; for GATACAGGGTCAAGGCCAGGGTACGCGTATTGAT it is 4.71; for TCGAGTAGGTTAGTCGGGGCATTCAGCCAACATA it is 2.07.
As for TCATATAGGTAAATTCTAGGTGAAAGTCCGATCT, the PBM binding z-score turned out to be 1.14.
Turning to GTACCAAGGTCAATAGGTCGTTGATGAGTAGGCG, the PBM binding z-score is 4.69.
The figure for CGTCCAAGGTCATAGGCGGTCAGTGAAGACAGAT is 4.7; for CCTAGCAGGCCAATCTGGGTCAGTCAAGGCTTGA it is -0.258; for CGAACCAGGTCAGAACAGGACAGTGAAGGATGAT it is 1.44.
The figure for CTCGAAAGGTCGGTTGAGGCGAGTATACGGATAA is 0.809; for CAAACTAGGTCACAGAGGTCTAAGTCCGTGCGTA it is 4.9.
The figure for AATACAGGGTCATCGAAGGCCAGAGTACGCACAG is 5.49; for TCGAGTAGGTTACCAATGGGGAATTCAGCTTTCT it is 0.0458.
CCTAGTAGTTGACCATAAGGGCAACCGAAGCTCG: the PBM binding z-score worked out at 0.633.
